Methyltransferases – Primary Screen for Target Class Profiling of Small Molecule Inhibitors of Methyltransferases | AID 1745853, 2022 | actives 3.9% (n = 25,000) | calls only at 40 µM | purified enzyme, MTase-Glo SAH luminescence; hits give low values; call rule not given here
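Each enzyme was assayed with SAM and its substrate. SAH formation detected by MTase-Glo luminescence; single-point 40 uM screen[…].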
* hit, by the source's call; i = inactive; + = active, no number; ! = not active in a repeat. Shown is part of a subset that was picked to be rich in hits. % is scaled to controls: 0 for no effect and ±100 for the full control effect.

SMILES | Methyltransferases
O=C(NCc1ccc(Oc2ccccc2)cc1)c1nc(-c2cc(Br)c(O)c(Br)c2)no1 | +
CCCN1C(=O)c2c(C(=O)NCc3ccc(C)o3)ncn2CC1(C)C(=O)NCCC(C)C (configuration not stated) | i
c1ccc(Cn2c(-c3ccc(OCC(C4CCNCC4)n4c(-c5ccccc5)nc5ccccc54)cc3)nc3ccccc32)cc1 (configuration not stated) | +
CCN1C(=O)c2cc(C(=O)N3CCN(c4cccc(OC)c4)CC3)nn2CC1(C)C(=O)NC1CCCC1 (configuration not stated) | i
CC1CCN(S(=O)(=O)c2nn(C)cc2C(=O)NCCc2cccs2)CC1 | i
CC(C)Cn1c(=O)c2ccc(C(=O)NC(C)C)cc2n2c(SCC(=O)NC3CCCC3)nnc12 | i
CC1(C(=O)NC2CCCCC2)Cn2c(cc3ccccc32)C(=O)N1C1CCCCCC1 (configuration not stated) | i
CCOCCCNC(=O)CCc1nnc2n(CCc3ccccc3)c(=O)c3ccccc3n12 | i
CCOC(=O)Cc1ccc(NC(=O)N2CCn3cccc3C2C(C)C)cc1 (configuration not stated) | i
CCCn1c(=O)c2ccc(C(=O)NC3CCCC3)cc2n2c(=O)n(CC(=O)Nc3ccc(CC)cc3)nc12 | i
COc1ccc(Cn2c(=O)c3ccccc3n3c(-c4ccc(Cl)cc4)nnc23)cc1 | i
CC1(C(=O)NC2CCCCC2)Cn2c(cc3ccccc32)C(=O)N1C1CCN(Cc2ccccc2)CC1 (configuration not stated) | i
Nc1ncnc2c1ncn2[C@@H]1O[C@H](CO)[C@@H](O)[C@H]1O | i
COc1ccccc1CNC(=O)c1ncn2c1C(=O)N(C1CC1)C(C)(C(=O)NCc1ccc(C)cc1)C2 (configuration not stated) | i
CCCCN(CCCC)CCCN1C(=O)c2cc3occc3n2CC1(C)C(=O)NC1CCCCCC1 (configuration not stated) | i
COc1ccc(-c2cc3n(n2)CC(C)(C(=O)NCc2ccccc2OC)N(c2ccc(F)cc2)C3=O)cc1 (configuration not stated) | i
Nc1[nH]nc2nnc(-c3c(-c4ccccc4)nn4ccccc34)cc12 | +
CC1(C(=O)NC2CCCCCCC2)Cn2c(cc3occc32)C(=O)N1Cc1cccc(Cl)c1 (configuration not stated) | i
CN1C(=O)c2cc(C(=O)NC3CCCCC3)nn2CC1(C)C(=O)NCc1ccccc1 (configuration not stated) | i
NC1(c2ccc(-c3nc4ccn5c(=O)[nH]nc5c4cc3-c3ccccc3)cc2)CCC1 | +
Cc1ccc(CN2C(=O)c3cc4occc4n3CC2(C)C(=O)NC2CCCC(C)C2C)cc1 (configuration not stated) | i
CCN(CC)CCCN1C(=O)c2ccc(-c3ccco3)n2CC1(C)C(=O)NC1CCCCCCC1 (configuration not stated) | i
CCCN1C(=O)c2cc3ccc(OC)cc3n2CC1(C)C(=O)NC1CCCC1 (configuration not stated) | i
CC(C)NC(=O)c1ccc2c(=O)n(Cc3ccccc3)c3nnc(SCC(N)=O)n3c2c1 | i
Cc1cccc(N2CCN(C(=O)c3ccc4c(=O)[nH]c5c(C(=O)NC(C)C)sc(=S)n5c4c3)CC2)c1C | +
SMILES | Methyltransferases
CCCN1CCN(CCCNC(=O)c2cc3n(n2)CC(C)(C(=O)NC2CCCC2)N(CC)C3=O)CC1 (configuration not stated) | i
O=C(O)CSc1cc(NS(=O)(=O)c2ccc(Br)cc2)c2ccccc2c1O | +
CC(=O)Nc1ccc(NC(=O)c2cccc(CN3CCCC(C#N)C3)c2)cc1 (configuration not stated) | i
O=C(CCC(=O)n1ncc2ccc(Cl)cc21)N1CCN(c2ccccc2)CC1 | i
S=c1ssc2c1CCC2 | +
O=C(CC1CCOC2(CCN(S(=O)(=O)c3ccc(F)cc3)CC2)C1)N1CCOCC1 (configuration not stated) | i
Cc1cccc(CN2C(=O)c3ccc(-c4ccco4)n3CC2(C)C(=O)NC2CCCCCC2)c1 (configuration not stated) | i
COc1ccc(CCN(C)CCCOc2nsc(-c3ccccc3)n2)cc1OC | +
COC(=O)Nc1nc2ccc(C(=O)c3cccs3)cc2[nH]1 | i
CCCn1c(=O)c2ccc(C(=O)NCC(C)C)cc2n2c(=O)n(CC(=O)c3ccc(C)cc3)nc12 | i
O=C(Cn1ccc2cc(S(=O)(=O)N3CCCC3)ccc21)NCc1cccs1 | i
CCN(CC)CCNC(=O)CCCc1nnc2n3nc(-c4ccccc4)nc3c3ccccc3n12 | +
CC(CCC1C(C(=O)O)=CC(=O)CC1(C)C)O[C@@H]1O[C@H](CO)[C@@H](O)[C@H](O)[C@H]1O (some centres not stated) | +
OC[C@H]1O[C@@H](Oc2ccc(O)c3cccc(O)c23)[C@H](O)[C@@H](O)[C@@H]1O | +
CNCCC(Oc1ccccc1OC)c1ccccc1 (configuration not stated) | i
CCOC(=O)c1cc2n(n1)CC(C)(C(=O)NC1CCC(C)CC1)N(Cc1cccc(OC)c1)C2=O (configuration not stated) | i
CC1(C(=O)NC2CCCCCC2)Cn2nc(-c3ccco3)cc2C(=O)N1Cc1ccccc1F (configuration not stated) | i
C=C(C)C1Cc2cc(C(=O)OC3OC(CO)C(O)C(O)C3O)ccc2O1 (configuration not stated) | +
O=c1c2ccccc2n2c(=O)n(Cc3c(F)cccc3Cl)nc2n1Cc1ccccc1 | i
COC(=O)c1cc2n(n1)CC(C)(C(=O)NC1CCC(C)CC1)N(c1ccc(Cl)cc1C)C2=O (configuration not stated) | i
O=C(C1CCC1)N1CCC(Cc2nncn2Cc2ccccc2)CC1 | i
O=C(NCc1ccc(F)cc1)c1ccc2c(=O)nc3c(-c4ccccc4F)n[nH]n3c2c1 | i
CCCn1c(=O)c2ccc(Cl)cc2n2c(=O)n(CC(=O)NCc3ccc(C)cc3)nc12 | i
CCOC(=O)c1cc2n(n1)CC(C)(C(=O)NCCC(C)C)N(c1ccc(CC)cc1)C2=O (configuration not stated) | i
COc1ccc(CNC(=O)Nc2ncc([N+](=O)[O-])s2)cc1 | i
SMILES | Methyltransferases
COc1ccc(CNC(=O)c2cc3n(n2)CC(C)(C(=O)NCc2ccc(C)cc2)N(C)C3=O)c(OC)c1 (configuration not stated) | i
Cc1ccc2c(c1)c1c3n2CCN(C(C)c2ccccc2)C3CCC1 (configuration not stated) | i
CCCn1c(=O)c2ccc(C(=O)NC3CCCCC3)cc2n2c(=O)n(CC(=O)c3ccccc3)nc12 | i
COc1ccc2cc3n(c2c1)CC(C)(C(=O)NC1CCCCC1)N(c1ccccc1OC)C3=O (configuration not stated) | i
CC1(C(=O)NC2CCCCCC2)Cn2c(cc3sccc32)C(=O)N1CCCN1CCOCC1 (configuration not stated) | i
OC[C@H]1O[C@@H](Oc2ccccc2)[C@H](O)[C@@H](O)[C@@H]1O | i

Screens (PubChem BioAssay)
